The supplement of paper PMC10849652
The full data set covers some 7,900 targets. This sample favours those with a hit. About 0.6% of all pairs of compound and target were hits. Values without a mark were called inactive.

Assays:
Assay in all cases: log2 fold change, soluble protein after heating vs DMSO (PISA); higher = thermal stabilisation; K562 cells, 10 uM, 30 min; active = over 0.2 and 3.5 SD of the protein, either way, in both replicates (recomputed)
erlotinib = compound: C#Cc1cccc(Nc2ncnc3cc(OCCOC)c(OCCOC)cc23)c1 [erlotinib]
Procedure, shortened: (§1)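 Quantification of soluble protein used TMTpro 16plex LC-MS/MS, with channel sums equalised. Samples were the supernatant after 21,000xg for 90 min of pooled aliquots from K562 cells (2×10^6 cells/mL) treated with 10 μM compound for 30 min, heated for 3 min over 48°C-58°C, and extracted in PBS with 0.5% NP-40 at 4°C. Values, from duplicates, describe thermal stability against control samples on a log2 fold-change scale.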

[1] = compound: C/C(=N\NC(=O)C1=CC(=CC=C1)S(=O)(=O)N2CCOCC2)/C3=C(C=CC(=C3)Cl)O
Procedure, shortened: as §1

[2] = compound: C1=CC(=C(C=C1Cl)C2=NC3=NC=CN=C3C(=N2)NC4=CC=NC=C4)F
Procedure, shortened: as §1

[3] = compound: C1=CC(=CC=C1C2=NC3=C(N2)C=C(C=C3)C(=O)N)OC4=CC=C(C=C4)Cl
Procedure, shortened: as §1

[4] = compound: C1=CC2=C(C=CC(=C2)/C=C\3/C(=O)NC(=NCC4=CC=CS4)S3)N=C1
Procedure, shortened: as §1

[5] = compound: C1=CC2=NC=CN=C2C=C1/C=C/3\C(=O)NC(=O)S3
Procedure, shortened: as §1

[6] = compound: C1=CC=C(C=C1)C2=NC(=C(N2)C3=CC=NC=C3)C4=CC(=C(C=C4)Cl)O
Procedure, shortened: as §1

[7] = compound: C1=CC=C2C(=C1)C3=NNC4=CC=CC(=C43)C2=O
Procedure, shortened: as §1

[8] = compound: C1CCN(C1)C(=O)NC2=CC=CC(=C2)NC3=NC=C(C(=N3)NCCC4=CN=CN4)Br
Procedure, shortened: as §1

[9] = compound: C1CN(CCC1(CC2=CC=C(C=C2)Cl)N)C3=NC=NC4=C3C=CN4
Procedure, shortened: as §1

Sequence of UniProt Q1KMD3 (Q1KMD3 whole entry, looked up): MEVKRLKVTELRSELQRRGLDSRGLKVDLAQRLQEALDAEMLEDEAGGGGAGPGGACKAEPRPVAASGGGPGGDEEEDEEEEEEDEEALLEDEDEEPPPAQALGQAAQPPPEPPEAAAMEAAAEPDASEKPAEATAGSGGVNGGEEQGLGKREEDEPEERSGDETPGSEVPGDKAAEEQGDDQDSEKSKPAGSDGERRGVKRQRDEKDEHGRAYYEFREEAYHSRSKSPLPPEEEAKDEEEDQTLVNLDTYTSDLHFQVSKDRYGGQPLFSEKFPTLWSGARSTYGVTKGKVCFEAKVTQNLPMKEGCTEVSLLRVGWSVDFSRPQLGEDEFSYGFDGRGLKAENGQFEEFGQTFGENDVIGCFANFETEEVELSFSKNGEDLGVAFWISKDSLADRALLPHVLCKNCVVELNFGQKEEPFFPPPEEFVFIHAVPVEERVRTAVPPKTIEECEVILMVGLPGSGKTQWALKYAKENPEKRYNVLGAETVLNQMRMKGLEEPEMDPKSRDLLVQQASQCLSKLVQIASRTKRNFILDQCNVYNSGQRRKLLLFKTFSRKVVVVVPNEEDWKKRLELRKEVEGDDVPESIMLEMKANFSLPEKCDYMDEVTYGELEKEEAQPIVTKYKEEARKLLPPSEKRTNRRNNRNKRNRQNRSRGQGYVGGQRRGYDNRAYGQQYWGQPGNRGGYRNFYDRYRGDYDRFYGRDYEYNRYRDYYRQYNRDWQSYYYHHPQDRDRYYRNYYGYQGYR
Sequence of UniProt Q53R41 (Q53R41 whole entry, looked up): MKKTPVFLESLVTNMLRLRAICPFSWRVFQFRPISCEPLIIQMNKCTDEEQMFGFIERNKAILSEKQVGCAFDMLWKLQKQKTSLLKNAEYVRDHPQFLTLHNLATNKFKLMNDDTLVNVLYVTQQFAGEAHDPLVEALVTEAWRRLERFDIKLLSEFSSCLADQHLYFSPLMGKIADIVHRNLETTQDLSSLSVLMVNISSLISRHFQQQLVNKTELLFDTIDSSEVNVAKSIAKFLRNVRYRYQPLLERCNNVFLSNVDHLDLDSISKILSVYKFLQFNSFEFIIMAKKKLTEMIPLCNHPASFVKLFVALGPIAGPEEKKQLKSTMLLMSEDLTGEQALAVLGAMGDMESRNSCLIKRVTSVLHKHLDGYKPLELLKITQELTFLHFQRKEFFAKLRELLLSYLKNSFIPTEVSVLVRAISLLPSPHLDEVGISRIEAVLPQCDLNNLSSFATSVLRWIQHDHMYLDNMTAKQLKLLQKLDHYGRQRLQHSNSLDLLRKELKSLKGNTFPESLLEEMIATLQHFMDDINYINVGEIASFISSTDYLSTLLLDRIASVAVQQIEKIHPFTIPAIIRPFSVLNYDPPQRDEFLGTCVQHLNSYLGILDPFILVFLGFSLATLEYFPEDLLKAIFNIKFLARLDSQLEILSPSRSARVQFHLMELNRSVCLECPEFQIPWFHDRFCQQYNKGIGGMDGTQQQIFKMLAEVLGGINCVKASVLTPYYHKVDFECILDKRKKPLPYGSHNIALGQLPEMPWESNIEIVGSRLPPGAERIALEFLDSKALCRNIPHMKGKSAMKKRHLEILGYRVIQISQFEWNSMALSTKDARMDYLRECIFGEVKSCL
Sequence of UniProt Q13907 (Q13907 whole entry, looked up): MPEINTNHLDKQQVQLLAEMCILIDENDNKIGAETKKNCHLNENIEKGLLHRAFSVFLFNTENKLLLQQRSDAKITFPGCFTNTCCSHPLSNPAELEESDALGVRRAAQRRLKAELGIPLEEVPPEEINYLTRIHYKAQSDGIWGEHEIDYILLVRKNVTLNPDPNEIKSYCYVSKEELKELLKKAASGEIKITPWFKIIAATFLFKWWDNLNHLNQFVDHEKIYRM
Sequence of UniProt Q9Y3I1 (Q9Y3I1 whole entry, looked up): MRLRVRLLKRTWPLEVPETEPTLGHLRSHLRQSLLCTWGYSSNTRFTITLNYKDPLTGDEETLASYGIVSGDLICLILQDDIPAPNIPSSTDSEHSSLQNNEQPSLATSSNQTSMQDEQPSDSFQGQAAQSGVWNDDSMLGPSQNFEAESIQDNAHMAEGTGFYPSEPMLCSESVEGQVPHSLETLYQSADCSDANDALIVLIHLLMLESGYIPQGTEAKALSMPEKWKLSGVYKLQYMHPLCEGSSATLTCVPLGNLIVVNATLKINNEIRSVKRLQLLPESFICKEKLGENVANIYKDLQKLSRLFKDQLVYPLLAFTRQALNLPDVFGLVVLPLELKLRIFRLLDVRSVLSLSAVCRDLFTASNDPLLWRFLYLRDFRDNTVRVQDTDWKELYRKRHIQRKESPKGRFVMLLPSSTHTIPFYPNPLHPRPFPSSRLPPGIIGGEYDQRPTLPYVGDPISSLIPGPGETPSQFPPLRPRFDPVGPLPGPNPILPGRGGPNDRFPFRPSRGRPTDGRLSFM
Sequence of UniProt Q9NVI1 (Q9NVI1 whole entry, looked up): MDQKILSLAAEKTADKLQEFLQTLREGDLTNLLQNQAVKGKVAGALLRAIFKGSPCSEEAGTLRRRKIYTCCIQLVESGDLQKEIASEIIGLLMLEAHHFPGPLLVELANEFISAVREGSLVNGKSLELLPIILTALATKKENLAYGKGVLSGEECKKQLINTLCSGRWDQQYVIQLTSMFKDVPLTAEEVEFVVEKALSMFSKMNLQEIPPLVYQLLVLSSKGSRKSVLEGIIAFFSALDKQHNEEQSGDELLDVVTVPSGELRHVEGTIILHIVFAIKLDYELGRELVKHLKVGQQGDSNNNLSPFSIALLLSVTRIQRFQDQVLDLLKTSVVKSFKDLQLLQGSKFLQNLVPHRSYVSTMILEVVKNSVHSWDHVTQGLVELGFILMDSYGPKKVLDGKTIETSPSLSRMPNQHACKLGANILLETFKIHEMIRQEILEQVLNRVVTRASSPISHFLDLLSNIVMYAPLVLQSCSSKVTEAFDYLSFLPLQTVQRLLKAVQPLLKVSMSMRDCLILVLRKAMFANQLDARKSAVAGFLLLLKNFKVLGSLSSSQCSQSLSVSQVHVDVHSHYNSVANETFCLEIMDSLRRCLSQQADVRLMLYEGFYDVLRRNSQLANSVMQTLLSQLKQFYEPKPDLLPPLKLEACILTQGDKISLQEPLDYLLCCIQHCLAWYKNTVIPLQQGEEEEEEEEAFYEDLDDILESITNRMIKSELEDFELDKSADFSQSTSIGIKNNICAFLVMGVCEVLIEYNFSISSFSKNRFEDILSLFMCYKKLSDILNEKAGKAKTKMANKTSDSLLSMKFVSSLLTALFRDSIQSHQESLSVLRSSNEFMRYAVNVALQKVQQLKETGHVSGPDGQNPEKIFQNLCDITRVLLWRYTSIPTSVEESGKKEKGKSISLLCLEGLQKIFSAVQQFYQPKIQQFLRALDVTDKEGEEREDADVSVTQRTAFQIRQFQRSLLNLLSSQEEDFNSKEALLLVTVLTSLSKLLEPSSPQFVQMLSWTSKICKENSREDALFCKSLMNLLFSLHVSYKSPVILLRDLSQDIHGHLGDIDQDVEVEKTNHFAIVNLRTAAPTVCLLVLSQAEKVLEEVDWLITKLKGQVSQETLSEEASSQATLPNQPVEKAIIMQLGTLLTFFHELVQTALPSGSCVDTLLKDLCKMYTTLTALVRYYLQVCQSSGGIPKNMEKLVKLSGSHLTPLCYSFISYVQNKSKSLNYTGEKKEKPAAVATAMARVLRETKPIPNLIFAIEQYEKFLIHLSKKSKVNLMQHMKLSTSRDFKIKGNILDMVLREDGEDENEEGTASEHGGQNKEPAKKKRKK
Sequence of UniProt Q13889 (Q13889 whole entry, looked up): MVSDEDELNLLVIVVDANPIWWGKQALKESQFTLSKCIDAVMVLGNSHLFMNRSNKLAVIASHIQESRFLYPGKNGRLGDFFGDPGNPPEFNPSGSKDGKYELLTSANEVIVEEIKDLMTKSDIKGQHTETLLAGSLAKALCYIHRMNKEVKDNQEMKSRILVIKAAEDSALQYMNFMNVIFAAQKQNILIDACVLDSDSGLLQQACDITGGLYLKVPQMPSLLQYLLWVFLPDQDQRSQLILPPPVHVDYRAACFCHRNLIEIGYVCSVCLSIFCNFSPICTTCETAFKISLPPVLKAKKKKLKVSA
Sequence of UniProt P55084 (P55084 whole entry, looked up): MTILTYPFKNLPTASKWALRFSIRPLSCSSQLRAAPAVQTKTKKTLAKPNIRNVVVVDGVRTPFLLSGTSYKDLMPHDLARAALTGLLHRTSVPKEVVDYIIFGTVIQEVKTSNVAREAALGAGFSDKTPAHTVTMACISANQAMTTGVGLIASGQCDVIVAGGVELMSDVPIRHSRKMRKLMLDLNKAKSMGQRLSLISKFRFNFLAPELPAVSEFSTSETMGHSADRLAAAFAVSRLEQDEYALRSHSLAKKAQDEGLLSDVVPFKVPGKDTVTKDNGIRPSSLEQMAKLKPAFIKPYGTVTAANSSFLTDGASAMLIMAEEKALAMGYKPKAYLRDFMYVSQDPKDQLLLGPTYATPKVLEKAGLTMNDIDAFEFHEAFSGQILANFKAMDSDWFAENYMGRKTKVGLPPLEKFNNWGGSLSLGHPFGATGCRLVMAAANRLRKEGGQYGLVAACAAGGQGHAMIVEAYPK
Sequence of UniProt P07910 (P07910 whole entry, looked up): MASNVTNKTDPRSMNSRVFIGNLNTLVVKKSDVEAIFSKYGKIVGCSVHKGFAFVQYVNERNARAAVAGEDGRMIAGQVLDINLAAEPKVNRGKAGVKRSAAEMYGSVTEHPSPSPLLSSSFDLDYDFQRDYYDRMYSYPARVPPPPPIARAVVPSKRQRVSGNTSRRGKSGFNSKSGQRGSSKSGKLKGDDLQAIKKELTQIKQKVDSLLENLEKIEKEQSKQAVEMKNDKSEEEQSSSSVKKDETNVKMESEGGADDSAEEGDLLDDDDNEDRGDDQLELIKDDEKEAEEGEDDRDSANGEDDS
Sequence of UniProt Q8WXD5 (Q8WXD5 whole entry, looked up): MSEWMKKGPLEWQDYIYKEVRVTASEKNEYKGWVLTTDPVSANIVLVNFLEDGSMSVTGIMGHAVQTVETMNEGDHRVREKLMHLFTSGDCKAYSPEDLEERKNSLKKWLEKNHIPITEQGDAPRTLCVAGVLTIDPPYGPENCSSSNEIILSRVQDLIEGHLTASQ

| Target | log2 fold change (erlotinib) | log2 fold change [1] | log2 fold change [2] | log2 fold change [3] | log2 fold change [4] | log2 fold change [5] | log2 fold change [6] | log2 fold change [7] | log2 fold change [8] | log2 fold change [9] |
| --- | --- | --- | --- | --- | --- | --- | --- | --- | --- | --- |
| FKBP3 (UniProt Q00688) | -0.001 | 0.014 | 0.061 | -0.012 | 0.013 | -0.004 | -0.028 | -0.001 | -0.007 | -0.017 |
| GABARAPL2 (UniProt P60520) | 0.065 | 0.013 | 0.021 | -0.02 | 0.072 | 0.016 | 0.077 | 0.008 | -0.027 | -0.021 |
| HDAC1 (UniProt Q13547) | 1.14 (active) | 0.015 | 0.011 | -0.01 | 0.16 | 0.004 | 0.021 | -0.055 | -0.004 | -0.018 |
| GTF2E2 (UniProt P29084) | 0.028 | 0.137 | 0.048 | -0.001 | 0.09 | 0.003 | -0.002 | 0.03 | -0.03 | -0.13 |
| GLS (UniProt O94925) | 0.003 | 0.105 | 0.174 | -0.107 | -0.043 | 0.14 | 0.034 | -0.023 | -0.091 | -0.03 |
| GCDH (UniProt Q92947) | 0.016 | -0.078 | 0.045 | -0.273 (active) | 0.081 | -0.011 | 0.082 | 0.048 | -0.011 | 0.039 |
| HHEX (UniProt Q03014) | -0.043 | -0.206 | 0.069 | 0.044 | 0.008 | -0.022 | -0.044 | 0.037 | -0.004 | 0.022 |
| GMEB2 (UniProt Q9UKD1) | 0.003 | 0.039 | 0.168 | 0.004 | -0.009 | 0.047 | -0.022 | -0.117 | -0.105 | 0.024 |
| IDI1 isoform 2 (UniProt Q13907) | 0.004 | -0.313 (active) | 0.03 | -0.012 | -0.033 | -0.004 | -0.038 | 0.034 | -0.02 | 0.002 |
| IFNGR1 (UniProt P15260) | 0.256 | 0.003 | 0.156 | -0.208 | -0.033 | -0.033 | -0.066 | -0.035 | 0.048 | 0.247 |
| GEMIN5 (UniProt Q8TEQ6) | -0.007 | 0.066 | -0.049 | 0.023 | 0.037 | 0.045 | 0.01 | 0.01 | 0.015 | 0.017 |
| HNRNPC isoform 2 (UniProt P07910) | 0.093 | -0.349 | -0.682 | 0.204 | 0.025 | 0.188 | -0.172 | -0.164 | 0.087 | -0.385 |
| GPAT4 (UniProt Q86UL3) | -0.017 | -0.002 | 0.06 | -0.021 | -0.016 | -0.016 | -0.01 | 0.032 | -0.087 | 0.07 |
| FDPS (UniProt P14324) | 0.18 | 0.174 | -0.022 | 0.067 | 0.3 | -0.026 | 0.06 | 0.186 | 0.006 | -0.309 |
| GNS (UniProt P15586) | -0.033 | -0.003 | 0.005 | 0.004 | 0.028 | 0.026 | 0.03 | -0.04 | 0.023 | 0.061 |
| FMC1 (UniProt Q96HJ9) | 0 | 0.072 | 0.083 | 0.004 | 0.108 | -0.063 | 0.319 (active) | 0.001 | -0.026 | -0.042 |
| FANCI (UniProt Q9NVI1) | 0.083 | 0.026 | 0.056 | 0.062 | 0.142 | 0.008 | 0.053 | -0.019 | -0.028 | -0.006 |
| GEMIN6 (UniProt Q8WXD5) | -0.002 | 0.02 | -0.042 | 0.027 | -0.022 | 0.065 | 0.125 | -0.012 | -0.002 | -0.045 |
| GALC (UniProt P54803) | -0.023 | -0.002 | -0.051 | 0.041 | 0.009 | 0.028 | -0.017 | -0.011 | -0.032 | 0.08 |
| GTF2H3 (UniProt Q13889) | -0.002 | 0.041 | -0.115 | 0.051 | 0.027 | -0.017 | 0.014 | 0.012 | -0.004 | 0.044 |
| HNRNPUL2 (UniProt Q1KMD3) | -0.054 | -0.08 | -0.138 | -0.015 | -0.057 | 0.012 | -0.056 | -0.014 | 0.011 | -0.102 |
| HNRNPUL1 (UniProt Q9BUJ2) | 0.022 | -0.009 | 0.018 | -0.012 | 0.001 | -0.01 | 0.004 | 0.014 | 0.029 | -0.048 |
| HADHB (UniProt P55084) | -0.057 | 0.112 | 0.035 | -0.184 | 0.063 | 0.024 | 0.04 | 0.259 | -0.206 | 0.158 |
| HADHA (UniProt P40939) | -0.085 | 0.122 | 0.044 | -0.18 | 0.042 | 0.02 | 0.07 | 0.271 | -0.214 | 0.171 |
| FASTKD1 (UniProt Q53R41) | 0.207 | 0.219 | 0.142 | -0.051 | -0.072 | -0.033 | 0.281 | 0.093 | -0.108 | -0.014 |
| FBXO7 (UniProt Q9Y3I1) | 0.039 | 0.033 | 0.014 | -0.055 | 0.033 | -0.038 | 0.001 | -0.014 | 0.005 | 0 |
| GLRX3 (UniProt O76003) | -0.031 | 0.024 | 0.052 | -0.037 | 0.011 | 0.006 | 0.031 | -0.001 | 0.003 | -0.015 |
| FIBP (UniProt O43427) | 0.023 | 0.088 | 0.011 | -0.002 | 0.107 | -0.023 | -0.032 | 0.011 | -0.144 | 0.125 |
| HMGN2 (UniProt P05204) | -0.02 | -0.01 | -0.255 | 0.034 | -0.125 | -0.039 | -0.052 | 0.059 | 0.011 | 0.019 |
| HBQ1 (UniProt P09105) | -0.007 | -0.021 | 0.33 (active) | 0.03 | 0.059 | 0.011 | 0.051 | -0.021 | -0.093 | 0.026 |
